Laboratory results from PubChem BioAssay (EPA / NIEHS).
Calls of active or inactive are those of the source. Rule for the calls: active = hit-call score of the fitted dose curve at least 0.9, where 1 is the maximum; inactive = score below 0.9.

Assay: APR_HepG2_StressKinase_24hr: Apredica 24-hour HepG2 Assay for Stress Kinase (AID 2282922)
Settings: HepG2 stress kinase (phospho-c-Jun) imaging, actives raise or lower the signal
Outline: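 HepG2, 24 hr dosing, 0.39–200 uM in duplicate, 0.5% DMSO; formaldehyde fix (3.7%), 0.5% Triton X-100; anti-phospho-c-Jun + Cy3 secondary, Hoechst counterstain; ArrayScan imaging; bidirectional curve fit vs DMSO baseline.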

Compound	outcome	AC50
CC(=O)NC1(c2cccc(F)c2)CCN(CC[C@@]2(c3ccc(Cl)c(Cl)c3)CN(c3ccccc3)C(=O)CO2)CC1	inactive	
CCc1ccc(CCOc2ccc(CC3SC(=O)NC3=O)cc2)nc1 (configuration not stated)	inactive	
CCOC(=O)CC(O)(CC(=O)OCC)C(=O)OCC	inactive	
Oc1cc2ccccc2c2ccccc12		121 µM (active)
CC[C@H](C)[C@@H](C(=O)O)n1sc2ccccc2c1=O	inactive	
CCCCC[C@H](O)CC(=O)CCc1ccc(O)c(OC)c1	inactive	
Cc1oc(-c2ccccc2)nc1CCOc1ccc(C[C@H](Nc2ccccc2C(=O)c2ccccc2)C(=O)O)cc1	inactive	
N#C[C@@H]1CC(F)(F)CN1C(=O)CNC1CC2CCC(C1)N2c1ncccn1 (some centres not stated)	inactive	
CCCCCCCCCCCCc1ccccc1S(=O)(=O)O	inactive	
C[C@@H]1C[C@H]2[C@@H]3CCC4=CC(=O)C=C[C@]4(C)[C@@]3(F)[C@@H](O)C[C@]2(C)[C@@]1(O)C(=O)COP(=O)(O)O	inactive	
COCC(C)O (configuration not stated)	inactive	
O=[N+]([O-])c1ccc(O)cc1	inactive	
O=C(OCCOCCOC(=O)c1ccccc1)c1ccccc1	inactive	
CCC(C)(C)C1CCC(O)CC1 (configuration not stated)	inactive	
Cc1cc(CCN2CCN(c3nsc4ccccc34)CC2)cc2c1NC(=O)CC2(C)C	inactive	
c1ccc2cc3c(ccc4ccccc43)cc2c1	inactive	
CCCOC(=O)c1ccc(O)cc1	inactive	
CN1CCC[C@H]1c1cccnc1	inactive	
O=C(O)Cc1cc(I)c(Oc2cc(I)c(O)c(I)c2)c(I)c1	inactive	
CC(=O)CC(C)(C)O		100 µM (active)
CCN(CC)CCNc1ccc(CNC=O)c2sc3ccc(OC)cc3c(=O)c12	inactive	
CCCCC(CC)COC(=O)CCCCC(=O)OCc1ccccc1 (configuration not stated)	inactive	
CC#C[C@]1(O)CC[C@H]2[C@@H]3CCC4=CC(=O)CCC4=C3[C@@H](c3ccc(N(C)C)cc3)C[C@@]21C	inactive	
c1ccc2c(c1)Cc1ccccc1-2	inactive	
CCCCCCCCOC(=O)CCCCCCCCC(=O)OCCCCCCCC	inactive	

Assay: APR_HepG2_p53Act_72hr: Apredica 72-hour HepG2 Assay for p53 Activation (AID 2282923);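 note: average cellular p53 protein immunofluorescence intensity in HepG2 cells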
Settings: high-content imaging, actives raise or lower the signal
Outline: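 HepG2 cells exposed 72 h to 0.39–200 uM in 0.5% DMSO, duplicates. Fixed, permeabilized cells immunostained for p53 (Cy5) with Hoechst; imaged at 20x, fluorescence analyzed bidirectionally against DMSO.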

Compound	AC50	outcome
CC(C)(C)CC(C)(C)c1ccc(O)c(-n2nc3ccccc3n2)c1	19 µM (active)	
CC(=O)NC1(c2cccc(F)c2)CCN(CC[C@@]2(c3ccc(Cl)c(Cl)c3)CN(c3ccccc3)C(=O)CO2)CC1	18.7 µM (active)	
CCc1ccc(CCOc2ccc(CC3SC(=O)NC3=O)cc2)nc1 (configuration not stated)		inactive
CCOC(=O)CC(O)(CC(=O)OCC)C(=O)OCC		inactive
Oc1cc2ccccc2c2ccccc12	111 µM (active)	
CC[C@H](C)[C@@H](C(=O)O)n1sc2ccccc2c1=O		inactive
CCCCC[C@H](O)CC(=O)CCc1ccc(O)c(OC)c1		inactive
CN1CCN(c2ccccc2/C=C2\SCCN(c3ccc(Cl)c(Cl)c3)C2=O)CC1		inactive
Cc1oc(-c2ccccc2)nc1CCOc1ccc(C[C@H](Nc2ccccc2C(=O)c2ccccc2)C(=O)O)cc1	95.7 µM (active)	
CCc1nn(C2CCCCC2)c2cc(C3(C#N)CCC(C(=O)O)CC3)ccc12 (configuration not stated)	97.7 µM (active)	
CC[C@H](c1ccc(O)cc1)[C@@H](CC)c1ccc(O)cc1		inactive
N#C[C@@H]1CC(F)(F)CN1C(=O)CNC1CC2CCC(C1)N2c1ncccn1 (some centres not stated)		inactive
CCCCCCCCCCCCc1ccccc1S(=O)(=O)O	106 µM (active)	
OCCC(F)(F)C(F)(F)C(F)(F)C(F)(F)C(F)(F)C(F)(F)C(F)(F)C(F)(F)F	29.5 µM (active)	
C[C@@H]1C[C@H]2[C@@H]3CCC4=CC(=O)C=C[C@]4(C)[C@@]3(F)[C@@H](O)C[C@]2(C)[C@@]1(O)C(=O)COP(=O)(O)O	1.45 µM (active)	
COCC(C)O (configuration not stated)		inactive
OC1CCCCC1		inactive
O=[N+]([O-])c1ccc(O)cc1		inactive
CC(C)(C)c1cc(C(C)(C)C)c(O)c(C(C)(C)C)c1	0.357 µM (active)	
O=C(OCCOCCOC(=O)c1ccccc1)c1ccccc1		inactive
CCC(C)(C)C1CCC(O)CC1 (configuration not stated)	105 µM (active)	
Cc1cc(CCN2CCN(c3nsc4ccccc34)CC2)cc2c1NC(=O)CC2(C)C	33.8 µM (active)	
c1ccc2cc3c(ccc4ccccc43)cc2c1		inactive
CCCOC(=O)c1ccc(O)cc1		inactive
NC(=O)N(O)[C@@H]1C=C[C@H](Oc2cccc(Oc3ccc(F)cc3)c2)C1		inactive
COC(=O)CCCCC(=O)OC		inactive
CC(O)CO (configuration not stated)		inactive
